Data on 15 compounds can be found in PubChem BioAssay (NCATS).

Inconclusive results are not listed. Calls of active or inactive are those of the source. Calls come from the whole dose curve; as a rule, active = well fitted curve in the direction sought with a large enough effect; inconclusive = small, poorly fitted or top-dose-only effect, or another doubt; inactive = no such curve, though single readings can be large; an effect the other way counts as inactive or inconclusive.

Assay [1] in a line: Quantitative High-Throughput drug screen in 47 multiple myeloma cell lines against the NCATS MIPE library collection: FR4_PLB cell viability assay (AID 1918924; note: nearly all actives have a fitted effect of over 35% in size). A digest of the protocol:
(§1)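 Viability readout: CellTiter-Glo luminescence following 5 min room-temperature incubation with reagent. Prior exposure: 48 h, 37C, humidified 5% CO2, 500 cells per well.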

Assay [2] in a line: Quantitative High-Throughput drug screen in 47 multiple myeloma cell lines against the NCATS MIPE library collection: ARP1_JJKsccF8 cell viability assay (AID 1918928; note: nearly all actives have a fitted effect of over 40% in size). A digest of the protocol:
(§2)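 Myeloma cells, 500 per well, were exposed to MIPE 4.0 drugs by pin transfer for 48 h at 37 °C, 5% CO2. Viability was read as ATP luminescence with CellTiter-Glo, normalised to DMSO-only (100%) and medium-only (0%) wells.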

Assay [3] is described as follows: Quantitative High-Throughput drug screen in 47 multiple myeloma cell lines against the NCATS MIPE library collection: ARD_JJKsccE7 cell viability assay (AID 1918929;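 for viability: 100% = DMSO-only wells and 0% = media-only wells without cells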). A digest of the protocol: (§3)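 Primary qHTS used for cherry-picking: cells at 500/well, library compounds for 48 h (37C, 5% CO2), luminescent ATP assay.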
The nature of assay [4]: Quantitative High-Throughput drug screen in 47 multiple myeloma cell lines against the NCATS MIPE library collection: Karpas620_DSMZ cell viability assay (AID 1918959).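 For viability (% of DMSO): 100% = DMSO-only wells and 0% = cell-free media-only wells.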 Note: nearly all actives have a fitted effect of over 30% in size. A digest of the protocol:
as §1

Assay [5] is described as follows: Quantitative High-Throughput drug screen in 47 multiple myeloma cell lines against the NCATS MIPE library collection: KMM1_JCRB cell viability assay (AID 1918960). Note: nearly all actives have a fitted effect of over 30% in size. A digest of the protocol:
as §2

Assay [6] can be described thus: Quantitative High-Throughput drug screen in 47 multiple myeloma cell lines against the NCATS MIPE library collection: JIM3_ECACC cell viability assay (AID 1918963; note: nearly all actives have a fitted effect of over 35% in size). A digest of the protocol:
as §1

Assay [7] in a line: Quantitative High-Throughput drug screen in 47 multiple myeloma cell lines against the NCATS MIPE library collection: JIM1_ECACC cell viability assay (AID 1918964). A digest of the protocol:
as §3

Assay [8] is described as follows: Quantitative High-Throughput drug screen in 47 multiple myeloma cell lines against the NCATS MIPE library collection: H1112_PLB cell viability assay (AID 1918967; note: nearly all actives have a fitted effect of over 30% in size). A digest of the protocol:
as §3

A short description of assay [9]: Quantitative High-Throughput drug screen in 47 multiple myeloma cell lines against the NCATS MIPE library collection: KMS12BM_JCRB cell viability assay (AID 1918971). Note: nearly all actives have a fitted effect of over 35% in size. A digest of the protocol:
as §1

Assay [10] is described as follows: Quantitative High-Throughput drug screen in 47 multiple myeloma cell lines against the NCATS MIPE library collection: AMO1_DSMZ cell viability assay (AID 1918927; note: nearly all actives have a fitted effect of over 30% in size). A digest of the protocol: as §3
Assay [11] can be described thus: Quantitative High-Throughput drug screen in 47 multiple myeloma cell lines against the NCATS MIPE library collection: INA6_PLB cell viability assay (AID 1918965; note: nearly all actives have a fitted effect of over 55% in size). A digest of the protocol:
(§4)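 Approved and investigational drugs from MIPE 4.0 were added by pin tool to 500 cells per well. After 48 hours at 37C, ATP-based CellTiter-Glo luminescence indicated remaining viability.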

Assay [12] is described as follows: Quantitative High-Throughput drug screen in 47 multiple myeloma cell lines against the NCATS MIPE library collection: KMS27_JCRB cell viability assay (AID 1918970).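 For viability (% of DMSO): 100% = DMSO-only wells and 0% = media-only wells without cells.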 Note: nearly all actives have a fitted effect of over 30% in size. The settings on record: KMS27 myeloma cells, CellTiter-Glo ATP viability, 48 h; viability (% of DMSO): at 45.8 µM (top of the series). A digest of the protocol:
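Viability inhibition screen, 48 h compound exposure, luminescent ATP read-out.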
Background: In ATP-based viability assays light output follows the ATP content of the culture.

Assay [13] in a line: Quantitative High-Throughput drug screen in 47 multiple myeloma cell lines against the NCATS MIPE library collection: Karpas417_ECACC cell viability assay (AID 1918961). Particulars: Karpas417 myeloma viability, CellTiter-Glo ATP luminescence, 48 h; viability (% of DMSO): at 45.8 µM (top of the series). A digest of the protocol:
as §4

Assay [14] can be described thus: Quantitative High-Throughput drug screen in 47 multiple myeloma cell lines against the NCATS MIPE library collection: KHM11_PLB cell viability assay (AID 1918962). Note: nearly all actives have a fitted effect of over 35% in size. A digest of the protocol: as §1
Assay [15] in a line: Quantitative High-Throughput drug screen in 47 multiple myeloma cell lines against the NCATS MIPE library collection: JJN3_DSMZ cell viability assay (AID 1918966; note: nearly all actives have a fitted effect of over 50% in size). A digest of the protocol:
as §3

Assay [16] in a line: Quantitative High-Throughput drug screen in 47 multiple myeloma cell lines against the NCATS MIPE library collection: Karpas25_ECACC cell viability assay (AID 1918968; note: nearly all actives have a fitted effect of over 35% in size). A digest of the protocol:
as §3

A short description of assay [17]: Quantitative High-Throughput drug screen in 47 multiple myeloma cell lines against the NCATS MIPE library collection: EJM_DSMZ cell viability assay (AID 1918926; note: nearly all actives have a fitted effect of over 30% in size). A digest of the protocol:
as §3

Assay [18] in a line: Quantitative High-Throughput drug screen in 47 multiple myeloma cell lines against the NCATS MIPE library collection: Delta47_JCRB cell viability assay (AID 1918925; note: nearly all actives have a fitted effect of over 45% in size). A digest of the protocol:
as §3
Potency is the fitted concentration of half-maximal effect.

Consider `CCNC(=O)Nc1ccc(Oc2ncnc(N)c2C=NOC)cc1Cl`, for which the Potency in assay [1] was 3.72 µM (active); in assay [2], 20.9 µM (active); in [3] it was 5.9 µM (active); in assay [4], 4.69 µM (active); in [5], 4.69 µM (active); in assay [6], 9.35 µM (active). Besides, the Potency in assay [7] is 2.64 µM (active); in [9], 14.8 µM (active). Also, the Potency result in assay [8] was “inactive”.
Turning to `CC(C)c1onc(-c2c(Cl)cccc2Cl)c1COc1ccc(C=Cc2cccc(C(=O)O)c2)c(Cl)c1`, the Potency entry in assay [1], in assay [10], in assay [2], in assay [4], in assay [5] and in assay [7] was “inactive” throughout. Besides, the Potency result in [11], in [8] and in assay [12] was “inactive” throughout.
On to `COC(=O)Nc1ccc(-c2nc(N3CCOCC3)c3cnn(C4CCN(C(=O)OC)CC4)c3n2)cc1`, for which the Potency in assay [1] is 1.05 µM (active); in [2], 0.662 µM (active); in assay [5] it was 0.469 µM (active); in assay [13] it was 0.059 µM (active); in [14], 0.0833 µM (active); in assay [6] it was 0.264 µM (active). The Potency was 0.0935 µM (active) in [11]; 0.935 µM (active) in assay [15]; 0.0662 µM (active) in [8]; 0.0187 µM (active) in assay [16]; 0.935 µM (active) in assay [9].
On to `Cc1ccc(C2=Nc3ccc(Cl)cc3OC2)cc1`, for which the Potency was 4.69 µM (active) in assay [1], 1.18 µM (active) in assay [10], 3.32 µM (active) in assay [5] and 5.26 µM (active) in assay [15]. Besides, the Potency entry in [4], in assay [6] and in assay [8] was “inactive” in each case.
As for `CCC[C@H](N[C@@H](C)C(=O)N1[C@@H]2CCCC[C@H]2C[C@H]1C(=O)O)C(=O)OCC`, the Potency result in assay [1], in assay [17], in [2], in assay [4], in assay [11] and in assay [8] was “inactive” throughout. The Potency entry in assay [16] was “inactive”. Further, in [6], the Potency was 14.8 µM (active).
For the compound `O=C1CN2Cc3c(ccc(Cl)c3Cl)N=C2N1`, the Potency in assay [18] was 29.6 µM (active); in assay [8] it was 29.6 µM (active); in [16], 26.4 µM (active); in [9], 23.5 µM (active). Also, the Potency result in [17], in assay [10], in assay [3], in assay [4], in assay [5] and in assay [7] was “inactive” each time.
As to `COc1cc2nc(-c3cc(F)ccc3O)nc(N[C@@H]3CNC[C@@H]3C(C)(C)O)c2cc1OC`, the Potency in [18] is 2.64 µM (active); in assay [17], 11.8 µM (active); in assay [10], 6.62 µM (active); in assay [2] it was 10.5 µM (active); in assay [4], 6.62 µM (active); in assay [14], 0.0743 µM (active). Further, the Potency in [6] was 7.43 µM (active); in assay [7], 1.87 µM (active); in [11], 0.001 µM (active); in assay [15] it was 11.8 µM (active); in assay [8], 14.8 µM (active); in assay [16] it was 4.18 µM (active). Also, the Potency is 5.9 µM (active) in assay [12] and 20.9 µM (active) in assay [9].
With `CC(=O)N1CCN(c2ccc(OCc3nn(C)c(C)c3-c3cccc4c(CCCOc5cc(C)c(Cl)c(C)c5)c(C(=O)O)n(Cc5cccnc5)c34)cc2)CC1`, the Potency in assay [18] is 4.69 µM (active); in [17], 20.9 µM (active); in [10], 6.62 µM (active); in assay [3], 20.9 µM (active); in [4], 26.4 µM (active); in assay [11], 1.66 µM (active). Also, the Potency was 7.43 µM (active) in assay [8] and 8.33 µM (active) in assay [12].
On to `O=C(O)Cc1cccc(OCCCN(Cc2cccc(C(F)(F)F)c2Cl)CC(c2ccccc2)c2ccccc2)c1`, for which the Potency entry in [1], in [10], in [3] and in assay [4] was “inactive” in each case. Besides, the Potency in assay [15] was 5.26 µM (active); in assay [9] it was 3.32 µM (active).
`CCC(=O)NCC[C@@H]1CCc2ccc3c(c21)CCO3`: the Potency result in assay [18], in assay [17], in [10], in assay [3], in [4] and in assay [5] was “inactive” each time. Also, the Potency entry in assay [12] and in assay [9] was “inactive” in each case. For the same compound, the Potency in assay [14] and in assay [16] was 13.2 µM (active) each time.
In the case of `CC1(C)C(N(O)C(=O)Nc2ccc(Cl)cc2)N(c2ccc(Cl)cc2)C(=O)N1CC(=O)NN=CC=Cc1ccc([N+](=O)[O-])o1` (stereo not drawn), the Potency is 7.43 µM (active) in assay [18]; 16.6 µM (active) in assay [17]; 7.43 µM (active) in [2]; 11.8 µM (active) in assay [14]; 14.8 µM (active) in [6]; 7.43 µM (active) in assay [11]. The Potency in assay [15] is 4.18 µM (active); in [8], 9.35 µM (active); in assay [16] it was 8.33 µM (active); in assay [9] it was 8.33 µM (active). For the same compound, the Potency result in assay [10], in assay [3], in [4] and in [12] was “inactive” throughout.
`Cc1cccc(Nc2nc(N[C@@H]3CCCC[C@H]3N)ncc2C(N)=O)c1`: the Potency in [18] is 0.187 µM (active); in assay [17], 20.9 µM (active); in [10] it was 20.9 µM (active); in assay [2] it was 16.6 µM (active); in [3], 20.9 µM (active); in assay [4], 26.4 µM (active). In addition, the Potency in assay [5] is 16.6 µM (active); in [14], 4.18 µM (active); in [6], 16.6 µM (active); in assay [7] it was 5.9 µM (active); in [11], 1.48 µM (active); in assay [15] it was 16.6 µM (active). Besides, the figures for the Potency in assay [16], in assay [12] and in assay [9] were 10.5 µM (active), 23.5 µM (active) and 14.8 µM (active), respectively.
As for `FC(F)(F)c1ccc(C=Cc2nc(COc3ccc(CCCCn4ccnn4)cc3)co2)cc1`, the Potency in assay [1] was 0.0662 µM (active); in assay [10] it was 0.0105 µM (active); in assay [6] it was 0.332 µM (active); in assay [7], 0.0074 µM (active); in [11], 0.0132 µM (active); in [9], 0.0526 µM (active). In addition, in assay [15], the Potency entry was “inactive”. In addition, the viability (% of DMSO) in assay [12] was 74.6% (active).
Take `Cc1ccc(NC(=O)Nc2cc(C(F)(F)F)ccc2F)cc1Nc1ccc2c(c1)NC(=O)C2=Cc1ccc[nH]1`: the Potency in [18] was 4.69 µM (active); in assay [17], 26.4 µM (active); in [10], 4.18 µM (active); in assay [3] it was 3.32 µM (active); in [4], 5.26 µM (active); in assay [5], 5.9 µM (active). The Potency in assay [13] is 2.09 µM (active); in assay [14], 7.43 µM (active); in assay [6], 4.18 µM (active); in assay [7] it was 4.18 µM (active); in [11], 4.18 µM (active); in assay [15], 23.5 µM (active). Moreover, the Potency in [8] is 11.8 µM (active); in assay [16], 5.26 µM (active); in [12], 8.33 µM (active); in [9], 26.4 µM (active).
Take `Cn1c(=O)c(Oc2ccc(F)cc2F)cc2cnc(NC3CCOCC3)nc21`: the Potency result in [1], in assay [17], in assay [4], in assay [6], in assay [8] and in assay [12] was “inactive” each time. Also, the values for the Potency in assay [3] and in [9] were 0.0074 µM (active) and 16.6 µM (active), respectively.
